Tau fluor cs – counter-screen for tau fibril formation inhibitors; tau K18 P301L Alexa594 fluorescence, heparin fibrillization; Potency, µM (highest dose often 57.7 µM), inactives show at the highest dose activity change, negative = decrease; 280,000 tested, 0.93% active; also: potency is read from the fitted curve at half-maximal effect; nearly all actives have a fitted effect of over 55% in size
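Human tau K18 P301L (15 uM unlabeled, 0.24 uM Alexa 594-labeled) in 100 mM sodium acetate pH 7 with 20 uM heparin, 6 hr at 37 C. ThT 30 uM added, 1 hr ambient; Alexa 594 FP and total fluorescence read at 555/632 nm.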
Tau ThT inhib – blocks human tau fibril formation measured by thioflavin T | P10636 | recombinant tau K18 P301L, heparin-induced fibrillization, ThT fluorescence | Potency, µM (top dose mostly 57.4 µM), for inactives: at the top dose activity, negative = inhibition, usual class: inhibitors | 270,000 tested, 2.1% active; also: potency is read from the fitted curve at half-maximal effect; nearly all actives have a fitted effect of over 55% in size
Target sequence (P10636 561-689 P618L limits assumed): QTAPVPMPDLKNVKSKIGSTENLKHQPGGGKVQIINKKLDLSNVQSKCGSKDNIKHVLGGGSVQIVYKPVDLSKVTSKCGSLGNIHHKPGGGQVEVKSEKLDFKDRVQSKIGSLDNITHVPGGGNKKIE
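Aggregation was driven by heparin (20 uM final) acting on recombinant tau […] bearing P301L in 100 mM sodium acetate pH 7; fibrils were detected with Thioflavin T.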
PNC assembly inh – perinucleolar compartment assembly inhibition. AID 2417. activity change (PNC), negative = inhibition, % at 10 µM. 140,000 tested, 3.1% active. PC3M PTB-GFP, PNC prevalence imaging, 16 h; hits give low values;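 active = readout at or below -70, meaning at least 70% loss of cells showing the perinucleolar compartment, a nuclear body marking cancer cells; inconclusive = readout between -30 and a set limit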;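 also: plate controls were DMSO wells for no effect and camptothecin positive control wells for full effect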
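Compounds are pinned in duplicate onto adhered PC3M cells stably expressing GFP-tagged PTB and incubated 16 h at 37 C. Cells are then fixed, nuclei stained with Hoechst, and PNC-positive cells counted.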
Tau fibril FP – blocks human tau fibril formation measured by polarization; AID 1468; P10636; 280,000 tested, 0.39% active; K18 P301L tau heparin fibrillization, Alexa594 FP, 6 h; Potency, µM (titrated, usually from 57.7 µM), for inactives: top-dose activity, negative = inhibition, hits mostly inhibitors; also: potency is read from the fitted curve at half-maximal effect; nearly all actives have a fitted effect of over 55% in size
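Heparin (20 uM) drove fibril formation of recombinant tau K18 P301L, 15 uM unlabeled with 0.24 uM Alexa 594 label, for 6 hr at 37 C in 100 mM sodium acetate pH 7. Fluorescence polarization (555/632 nm) read 1 hr after 30 uM ThT.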
NPSR antagonist – neuropeptide S receptor (human) antagonism, cAMP; Q6W5P4; CHO-NPSR cells, cAMP TR-FRET, antagonist mode; Potency, µM (top dose mostly 38.3 µM), for inactives: top-dose activity change, negative = inhibition, most hits filed as inhibitors; 220,000 tested, 1% active; AID 1461; also: potency is read from the fitted curve at half-maximal effect; nearly all actives have a fitted effect of over 50% in size
KDM4E inh – inhibitors of human JMJD2E histone demethylase. JMJD2E catalytic domain, FDH-coupled NADH fluorescence (FDH is formaldehyde dehydrogenase). B2RXH2. 230,000 tested, 1.6% active. Potency, µM (highest dose often 57.1 µM), without a hit: at the top dose activity change, negative = inhibition, most hits filed as inhibitors; active = well fitted inhibition curve with a large enough effect, not every such curve was filed as active; inconclusive = small, poorly fitted or top-dose-only effect, or another doubt; inactive = no such curve, though single readings can be large or run the other way;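 also: potency is read from the fitted curve at half-maximal effect; 0% = wells with enzyme and -100% = buffer wells without enzyme; nearly all actives have a fitted effect of over 50% in size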
Target sequence (B2RXH2 1-337 limits assumed): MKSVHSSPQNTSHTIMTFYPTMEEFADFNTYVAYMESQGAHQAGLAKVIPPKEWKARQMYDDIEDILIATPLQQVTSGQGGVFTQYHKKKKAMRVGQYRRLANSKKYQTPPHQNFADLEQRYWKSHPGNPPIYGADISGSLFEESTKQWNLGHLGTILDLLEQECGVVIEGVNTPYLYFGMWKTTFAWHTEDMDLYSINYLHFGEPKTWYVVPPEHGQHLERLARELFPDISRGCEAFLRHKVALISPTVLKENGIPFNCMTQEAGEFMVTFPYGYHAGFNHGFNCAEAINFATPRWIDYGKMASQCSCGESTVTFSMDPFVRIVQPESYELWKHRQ
* marks the source's active call; other numbers are inactive results; i = inactive; ? = inconclusive; . = no result shown; ! = not active in a repeat; [ ] = another dose, or the depositor's remark. An excerpt weighted towards active compounds, which were near 5.1% of everything screened. Unless noted, calls follow the shape of the dose curve; as a rule, active = well fitted curve in the direction sought with a large enough effect; inconclusive = small, poorly fitted or top-dose-only effect, or another doubt; inactive = no such curve, though single readings can be large; an effect the other way counts as inactive or inconclusive. Unless noted, % is scaled to controls: 0 for no effect and ±100 for the full control effect.

SMILES | Tau fluor cs | Tau ThT inhib | PNC assembly inh | Tau fibril FP | NPSR antagonist | KDM4E inh
COc1ccc(-c2nc(CCNC(=O)c3cc(OC)c(OC)c(OC)c3)cs2)cc1 | -19% | ? | . | -3% | . | .
COc1ccc(-c2nc(SCC(=O)Nc3ccccc3)c(-c3ccc(F)cc3)[nH]2)cc1OC | 7.1µM*[quencher] | ? | . | ? | . | .
O=c1[nH]c2ccc(NCc3ccc(-c4ccc(F)cc4)o3)cc2[nH]1 | -28% | ? | . | 7% | . | .
O=C(N1CCN(c2ccccn2)CC1)N1c2ccccc2Sc2ccccc21 | -16% | -15% | -84* | 3% | -4%[46.1 µM] | -12%
COc1ccc(-c2noc(-c3ccc(NCc4ccco4)c([N+](=O)[O-])c3)n2)cc1OC | 3% | 11% | . | -2% | . | .
CN1CC2([N+](=O)[O-])CC=C(Oc3ccccc3)C([N+](=O)[O-])(C1)C2 (centres undefined) | -10% | 1% | -20 | 1% | -30%[46.1 µM] | 3%
CCOC(=O)c1sc(NC(=O)Nc2ccccc2)cc1C | 14µM*[quencher] | ? | -14 | ? | -25% | -5%
COc1cc(C(=O)Nc2nonc2-c2ccc(Cl)cc2)cc(OC)c1OC | -12% | -7% | . | -16% | . | .
OC[C@@H]1[C@@H](c2ccc(F)cc2)C(c2ccccc2)=NN1c1ccccc1 | 16µM*[quencher] | ? | . | 13%[81.3 µM] | . | .
COC(=O)c1ccc(/C=C(\C#N)c2nc3ccccc3s2)cc1 | ? | 7.9µM* | 70 | -4% | -3%[46.1 µM] | -4%
Cc1cc(C)cc(N2CC(c3nnc(NC(=O)c4ccco4)s3)CC2=O)c1 (centres undefined) | -5% | 0% | . | -2% | . | .
CCOC(=O)c1c(S(=O)(=O)N2CCCC(C(=O)Nc3cccc(CC)c3)C2)c(C)n(CC)c1C (centres undefined) | ? | 21% | . | -10% | . | .
Cc1cccc[n+]1C1C(c2ccccc2)C(C#N)=C(C(=C=[N-])C#N)NC1(O)C1CC1 (centres undefined) | ? | 18µM* | -10 | ? | 16%[46.1 µM] | ?
Cc1ccc(Cl)cc1NC(=O)c1sc2nc(-c3ccccc3)cn2c1C | -16% | ? | . | ? | . | .
CC(C)n1c(SCC(=O)Nc2nc3c(s2)CCCC3)nc2c1c(=O)n(C)c(=O)n2C | -10% | -8% | -100* | 2% | -7%[46.1 µM] | -5%
O=C(NCc1ccco1)c1csc(Nc2ccccc2Cl)n1 | -21% | -20% | -117* | 5% | -7%[46.1 µM] | 0%
N#C/C(=C\c1ccc(O)c(O)c1)C(=O)NCCCCc1ccccc1 | 14µM*[quencher] | 16µM* | . | 2% | . | 4.5µM*
COc1ccccc1NS(=O)(=O)c1cccc(NC(=O)Nc2ccc(Cl)cc2)c1 | ? | 7% | . | 28µM* | ? | 1%
CNCC(O)Cn1c(C(F)(F)F)nc2ccccc21 (centres undefined) | 2% | -2% | -100* | 0% | -13%[46.1 µM] | 12%
CCc1ccccc1NC(=O)c1ccc(Cn2nc(N3CCN(c4ccccc4)CC3)ccc2=O)o1 | -28% | ? | . | -7% | . | .
CC(=O)Nc1ccc(NC(=O)c2ccco2)cc1 | -14% | -17% | ? | -12% | -14%[46.1 µM] | -4%
CCOc1ccc(-n2c(C)nc3cc(C(=O)NCc4ccc(C)cc4)ccc32)cc1 | -5% | -3% | . | 11% | . | .
S=C(Nc1ccc2nsnc2c1)NC1CCCCC1 | ? | 28µM* | -20 | ? | -50% | -6%
Cc1ccc(C)n1-c1ccc(N2CCOCC2)nc1 | -29% | 13µM* | -1 | -13% | -18%[46.1 µM] | ?
O=S(=O)(Nc1cccc(-c2nc3cccnc3s2)c1)c1ccc2c(c1)OCCO2 | ? | -6% | -20 | -6% | -16%[46.1 µM] | ?
SMILES | Tau fluor cs | Tau ThT inhib | PNC assembly inh | Tau fibril FP | NPSR antagonist | KDM4E inh
COc1ccc(S(=O)(=O)N(CC(=O)NCCSc2ccccc2)c2ccc(C)cc2)cc1 | -29% | -11% | . | 11% | . | .
COc1cc(/C=N/NC(=O)CSc2cc(C)c(Br)cc2C)ccc1O | 25µM*[quencher] | ? | 16 | 1% | -5%[46.1 µM] | 6%
COc1cccc(-c2nc(S(=O)(=O)c3ccccc3)c(N3CCC(C)CC3)o2)c1 | -19% | -5% | . | 0% | . | .
COc1cccc(/C=N/NC(=O)c2[nH]c(C)c(C(=O)N/N=C/c3cccc(OC)c3O)c2C)c1O | ? | ? | -12 | 13% | 6%[46.1 µM] | 25µM*
Cc1ccc(OCc2nnc(SCCN3CCOCC3)n2C)cc1 | -2% | -4% | -9 | -3% | -1%[46.1 µM] | ?
Cc1cccc2cc(CN(Cc3ccc(F)cc3)Cc3nnnn3C3CCCC3)c(=O)[nH]c12 | 3% | -2% | -18 | -4% | ? | ?
COc1cccc(C(=O)Nc2ccc(S(=O)(=O)N(Cc3ccccc3)c3ccccc3)cc2)c1 | ? | 1% | . | 10µM* | . | .
Cc1cc(C)cc(NC(=O)Cn2c(SCc3cc(C)ccc3C)nc3ccncc32)c1 | ? | -12% | 47 | ? | -21% | ?
CCc1ccc(NC(=O)C2CCN(C(=O)N3CC(CC)Oc4ccccc43)CC2)cc1 (centres undefined) | 16µM*[quencher] | ? | . | ? | . | .
CCCCn1c(O)c(/C=C2\C=NN=C2c2ccccc2)sc1=S | ? | -11% | 41 | 11µM* | -49% | 5%
Cc1cc(N2CCC(C(=O)Nc3ccc(F)cc3C)CC2)n2nc(C)c(-c3ccc(Cl)cc3)c2n1 | -11% | 0% | . | -5% | . | .
CC1=Nc2ccccc2/C1=C\c1nc(-c2ccc(F)cc2)oc1O | 10µM*[quencher] | 7.1µM* | 57 | ? | -25%[46.1 µM] | ?
N#Cc1ccc(C(c2nnnn2C2CCCC2)N2CCC(Cc3ccccc3)CC2)cc1 (centres undefined) | -10% | -14% | 52 | 1% | -26%[46.1 µM] | 5%
CN(C)c1ncnc2ccc(-c3ccccc3C#N)cc12 | 4% | 4% | . | -2% | . | -10%
O=C(C1CCC(Cn2c(=O)c3sccc3n(Cc3ccc(F)cc3)c2=O)CC1)N1CCOCC1 (centres undefined) | 1% | 9% | . | -3% | . | .
COc1ccc(C(=O)NCCn2cc(SCc3cccc(F)c3)c3ccccc32)cc1OC | ? | ? | . | -13% | . | .
CCN1CCN(Cc2ccc(NC(=O)c3cc(NC(=O)c4nccnc4N)cc(OC)c3)cc2C(F)(F)F)CC1 | -23% | 2% | . | -14% | -8% | -23%
Cc1ccc(NC(=O)Nc2cn(CC(C)C)c(=O)c3ccccc23)cc1N(C)C | 25µM*[quencher] | ? | . | ? | . | .
CCC(C)C(=O)Nc1nc(C)c(-c2csc(Nc3ccccc3OC)n2)s1 (centres undefined) | 13µM*[quencher] | ? | -18 | 16% | -22%[46.1 µM] | -27%
O=C(COc1ccccc1)Nc1cccc(-c2nc3ccccc3[nH]2)c1 | ? | ? | ? | ? | 6% | ?
O=C(O)c1cc(Br)ccc1NN=C1CCCCC1 | -22% | 20µM* | ? | -14% | 3% | ?
COc1ccc(N/C=C\C(=O)c2ccc(Br)cc2)cc1OC | -10% | 3.2µM* | -6 | 0% | 16% | 8%
COc1ccc2c(/C=N/NS(=O)(=O)c3ccc(C)cc3)c[nH]c2c1 | 13µM*[quencher] | ? | . | 13% | -2%[7.67 µM] | ?

Screens (PubChem)
